CYP2C19 activ: increases human CYP2C19 enzyme activity. P33261. 96,000 tested, under 10 active. activation factor at 5 µM. recombinant CYP2C19, luciferin-H EGE luminescence; hits give high values; 0 = fully inhibited enzyme, 1 = untreated enzyme. AID 1025;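 active = activation factor of at least 2 at 5 µM in the primary screen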
Target sequence (P33261 whole entry, looked up): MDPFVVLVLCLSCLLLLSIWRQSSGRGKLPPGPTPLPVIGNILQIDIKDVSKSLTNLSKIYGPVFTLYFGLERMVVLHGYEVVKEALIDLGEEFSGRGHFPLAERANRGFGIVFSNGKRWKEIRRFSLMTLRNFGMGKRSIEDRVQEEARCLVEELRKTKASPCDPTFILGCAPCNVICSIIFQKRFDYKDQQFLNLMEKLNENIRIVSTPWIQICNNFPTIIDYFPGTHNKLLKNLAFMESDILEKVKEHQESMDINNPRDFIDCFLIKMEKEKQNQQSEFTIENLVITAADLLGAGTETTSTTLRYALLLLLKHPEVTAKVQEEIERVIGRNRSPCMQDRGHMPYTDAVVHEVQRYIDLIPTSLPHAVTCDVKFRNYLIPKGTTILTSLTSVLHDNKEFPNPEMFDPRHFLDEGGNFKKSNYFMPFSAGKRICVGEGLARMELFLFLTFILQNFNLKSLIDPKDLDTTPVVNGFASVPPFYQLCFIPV
Measles CPE: protection of cells from measles virus. AID 841. protection (pct of control), % at 4 µM. hit rate 1.5% among 140,000. Measles virus-infected cells, CPE protection, absorbance; in the data active = protection mostly above about 24%, no sharp cut-off; inactive = mostly below about 26%
CYP2C9 inh: blocks human cytochrome P450 2C9 | AID 777 | hit rate 20% among 96,000 | inhibition, % at 5 µM | CYP2C9 Supersomes, luciferin-H conversion, luminescence | P11712;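 active = blocking of liver enzyme CYP2C9 beyond about 50% at 5 µM, limit read from the data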
CYP2C9 act: CYP2C9 (human) activation | recombinant CYP2C9, luciferin-H conversion, luminescence; hits give high values; factor 1 = untreated enzyme, 0 = blocked | activation factor at 5 µM | hit rate 1.4% among 96,000 | AID 1024;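 active = activation factor of 2 or more for CYP2C9 at a 5 µM dose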
CYP2C19 inhib: human CYP2C19 inhibition. P33261. CYP2C19 Supersomes, luciferin-H EGE luminescence, 30 min. inhibition, % at 5 µM. hit rate 21% among 96,000;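 active = CYP2C19 inhibition above a set limit at 5 µM in the primary screen, cut at about 50% in these data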
Each line names hits and unclear results; the compound was inactive in the other large screens. Only some compounds are listed: those with a hit (about 22% of all), similar ones and a draw of the others.

Cc1ccc(CNC(=O)CNS(=O)(=O)c2cccc3nsnc23)cc1	CYP2C9 inh 52
CCNC(=S)N(Cc1cc2cc(C)ccc2[nH]c1=O)C1CCCC1	none (no result: CYP2C19 activ, CYP2C9 inh, CYP2C9 act, CYP2C19 inhib)
CCOC(=O)c1c(C)nc2sc(C(=O)Nc3ccccc3)c(N)c2c1-c1ccc(OC)cc1	CYP2C9 inh 82, CYP2C19 inhib 76
CCOC(=O)COc1ccc(S(=O)(=O)Nc2ccc(C)cc2)cc1	CYP2C9 inh 59.1
CCN(CC)C(=O)CSc1nc2c(sc(=S)n2-c2ccccc2)c(=O)n1Cc1ccco1	CYP2C9 inh 67
CN(C(=O)C(Cl)Cl)c1ccc(OC(=O)c2ccco2)cc1	none (no result: CYP2C19 activ, CYP2C9 inh, CYP2C9 act, CYP2C19 inhib)
COc1cc(-c2cc(N3C(=O)Nc4ccccc4N3O)n[nH]2)cc(OC)c1OC	none (no result: CYP2C19 activ, CYP2C9 inh, CYP2C9 act, CYP2C19 inhib)
Cc1cc(S(=O)(=O)NCc2cccs2)ccc1-n1cnnn1	none (no result: CYP2C19 activ, CYP2C9 inh, CYP2C9 act, CYP2C19 inhib)
Cc1cc(C(=O)N2CCN(c3cccc(Cl)c3)CC2)c(C)o1	CYP2C9 inh 60.2
COc1cccc(-n2ccnc2SCC(=O)Nc2ccccc2)c1	CYP2C19 inhib 80 (no result: Measles CPE)
COc1cc(C(=O)OCC(=O)Nc2ccc3c(c2)OC(F)(F)O3)ccc1OCc1c(C)noc1C	none (no result: CYP2C19 activ, CYP2C9 inh, CYP2C9 act, CYP2C19 inhib)
CCOC(=O)c1cnc(SCC(=O)Nc2ccc(N3CCOCC3)c(Cl)c2)nc1N	CYP2C9 inh 81
CCOc1ccc(NC(=O)CSc2nnc(C(C)C)n2CC)cc1	none (no result: CYP2C19 activ, CYP2C9 inh, CYP2C9 act, CYP2C19 inhib)
O=C(c1ccc(S(=O)(=O)Nc2ccc(F)cc2)cc1)N1CCN(C(=O)c2ccco2)CC1	CYP2C9 inh 75
O=C1c2ccccc2C(=O)N1CCc1nc2ccccc2c(=O)n1CCCn1ccnc1	CYP2C9 inh 80.0
CCN1CCCC1CN(Cc1cc2ccc(C)cc2[nH]c1=O)C(=S)Nc1ccccc1OC (stereo unspecified)	none (no result: CYP2C19 activ, CYP2C9 inh, CYP2C9 act, CYP2C19 inhib)
COCCNC(=O)c1cc2c3ccccc3n(C)c2s1	none
CCOC(=O)c1cc2ccc3ccccc3c2s1	none (no result: CYP2C19 activ, CYP2C9 inh, CYP2C9 act, CYP2C19 inhib)
COCCn1c(SCC(=O)Nc2cccc(OC)c2)nnc1-c1ccc(Cl)cc1	CYP2C9 inh 67, CYP2C19 inhib 94
COc1cc(CNC2CCCc3ccccc32)cc(OC)c1OC (stereo unspecified)	none (no result: CYP2C19 activ, CYP2C9 inh, CYP2C9 act, CYP2C19 inhib)
O=C(O)c1ccc(S(=O)(=O)NC2CCCCC2)cc1	none
O=C(COc1ccccc1Cl)NCc1ccncc1	CYP2C9 inh 78, CYP2C19 inhib 94
CC1(C)Cc2c(C#N)c(SCc3ccccc3)nc(N3CCOCC3)c2CO1	CYP2C9 inh 88
CN(C)c1ccnc(-n2cccc2/C=N/OCc2ccccc2)c1C#N	CYP2C19 inhib 96
O=C(C1CC1)N1CCN=C1SCc1cccc(F)c1	CYP2C19 inhib 90
CCCN(CCC)C(=O)c1ccc2c(c1)OCO2	none (no result: CYP2C19 activ, CYP2C9 inh, CYP2C9 act, CYP2C19 inhib)
CCOC(=O)c1c(C)nc2ccccn12	none
S=c1[nH]nc(-c2ccco2)n1C1CCCCC1	none (no result: CYP2C19 activ, CYP2C9 inh, CYP2C9 act, CYP2C19 inhib)
CC(C)OCCCN1CN(S(=O)(=O)c2ccccc2)c2nc3ccccc3nc21	CYP2C9 inh 97.5, CYP2C19 inhib 85.2
O=S(=O)(c1ccc(Cl)c(C(F)(F)F)c1)N1CCN(CC(O)COCC2CCCO2)CC1 (stereo unspecified)	CYP2C9 act 2
CC1=C(C(=O)OC(C)C)C(c2cccs2)N2C(=O)C(C)SC2=N1 (stereo unspecified)	CYP2C19 inhib 65
O=c1cc(CN2CCN(c3ccc(F)cc3)CC2)nc2sccn12	none
COc1ccc(OC)c(C(c2nnnn2Cc2ccccc2)N2CCN(C)CC2)c1 (stereo unspecified)	none
O=C(c1cccs1)N1CCCc2ccccc21	CYP2C19 inhib 64
COc1cc(C2CC(=O)N(CC(=O)NCc3ccco3)c3ccccc3S2)cc(OC)c1OC (stereo unspecified)	CYP2C9 inh 71, CYP2C19 inhib 65
Cc1cnc(C(=O)OCC(=O)N2c3ccccc3NC(=O)C2(C)C)cn1	none
O=C(Cn1c(-c2cscn2)nc2ccccc21)Nc1cc(F)ccc1F	CYP2C19 inhib 64
CC1(C)Cc2ccccc2-c2nc(NCCO)n(-c3ccccc3)c(=O)c21	CYP2C19 inhib 61
COc1ccc(S(=O)(=O)N(C(C)=O)c2ccc(OC(C)=O)c3ccccc23)cc1[N+](=O)[O-]	none (no result: CYP2C19 activ, CYP2C9 inh, CYP2C9 act, CYP2C19 inhib)
O=S(=O)(c1ccc(Cl)cc1Br)N1CCCCC1	CYP2C19 inhib 87
CCc1ccc2c(c1)C(c1cccs1)=NNC(c1cccnc1)=N2	none
Cc1ccc(C(=O)NC2c3ccccc3-c3ccccc32)cc1	none (no result: CYP2C19 activ, CYP2C9 inh, CYP2C9 act, CYP2C19 inhib)
CCOC(=O)c1cnc2ccc(OC)cc2c1NCCc1ccc(OC)c(OC)c1	none (no result: CYP2C19 activ, CYP2C9 inh, CYP2C9 act, CYP2C19 inhib)
CC(C)C(=O)NC(=S)Nc1ccc(S(=O)(=O)N(C)C)cc1	none (no result: CYP2C19 activ, CYP2C9 inh, CYP2C9 act, CYP2C19 inhib)
CCCc1[nH]nc2c1C(C1CCCCC1)C(C#N)=C(N)O2 (stereo unspecified)	none
O=C(c1cc(-c2ccccc2)on1)N1CCN(Cc2ccc3c(c2)OCO3)CC1	CYP2C9 inh 68, CYP2C19 inhib 70
C=CCc1ccc(OCCOCCOc2cccc3ccc(C)nc23)c(OC)c1	none
CCOC(=O)N1CCN(S(=O)(=O)c2cccs2)CC1	CYP2C19 inhib 57
CCOC(=O)C1=C(C)N=C2c3ccccc3C(=O)C2C1c1ccc(C)cc1 (stereo unspecified)	CYP2C9 inh 68.8
Cc1ccc2[nH]c3nc(SCCN4CCOCC4)nnc3c2c1	none
Cc1cccc(N2CCc3c2nc2ccc(Br)cc2c3N)c1	none (no result: CYP2C19 activ, CYP2C9 inh, CYP2C9 act, CYP2C19 inhib)
CCOc1ccc(-c2cc(N)n(S(=O)(=O)c3ccc(OC)cc3)n2)cc1	none
CCN1CCN(CCCCSc2ccccc2)CC1	none (no result: CYP2C19 activ, CYP2C9 inh, CYP2C9 act, CYP2C19 inhib)
CCOC(=O)c1cc(-c2ccccc2)sc1NC(=O)C(C)C	none (no result: CYP2C19 activ, CYP2C9 inh, CYP2C9 act, CYP2C19 inhib)
CC1CCCN(S(=O)(=O)Cc2ccc(Cl)cc2)C1 (stereo unspecified)	CYP2C19 inhib 97.0
CCOc1ccccc1N1CCN(Cc2ccc(Br)s2)CC1	CYP2C9 inh 52
C/C(=N\NC(=S)NC(C)C)c1ccc(-n2ccnc2)cc1	CYP2C9 inh 99.1, CYP2C19 inhib 90.1
O=C(NCc1cccs1)C1CC(=O)N(c2ccc(F)cc2)C1 (stereo unspecified)	CYP2C19 inhib 59
CC(C)(C)C(=O)N(Cc1nc2ccccc2c(=O)[nH]1)Cc1cccs1	none (no result: CYP2C19 activ, CYP2C9 inh, CYP2C9 act, CYP2C19 inhib)
Nc1cccc(Cl)c1N1CCOCC1	none
Cc1cc2n(n1)C(c1sccc1C)Nc1c(C)cccc1-2 (stereo unspecified)	none
COc1ccc(CSc2ncn[nH]2)cc1[N+](=O)[O-]	none (no result: CYP2C19 activ, CYP2C9 inh, CYP2C9 act, CYP2C19 inhib)
O=C(COc1ccccc1O)Nc1ccccc1Cl	none
CCOC(=O)c1ccccc1NC(=O)CN(c1ccccc1)S(=O)(=O)N(C)C	CYP2C9 inh 93.9, CYP2C19 inhib 86.0

Source: PubChem BioAssay
